Measurements taken from PubChem BioAssay (EPA / NIEHS).
Inconclusive results are not listed. Active and inactive are the calls of the source. How the source made its calls: active means hit-call score of the fitted dose curve at least 0.9, where 1 is the maximum; inconclusive means response in the unintended direction; inactive means score below 0.9.

Test: ACEA_ER_AUC_viability: ACEA Biosciences xCELLigence Real-Time Cell Analysis on Estrogen Receptor Agonism for Viability (AID 2283782);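 further: continuous compound exposure with impedance area under curve over 80 h; hit means loss of impedance signal meaning reduced cell growth or viability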
Procedure, shortened: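 T-47D human breast cells in phenol red-free RPMI1640 with 10% charcoal-stripped FBS were dosed with an 8-point 1:4 dilution series from 100 uM top final concentration, in duplicate. Impedance-based growth was followed for 80 h; AUC analysed versus DMSO.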

| Structure (SMILES) | outcome | AC50 |
| --- | --- | --- |
| CCOC(=O)C=Cc1ccccc1 | inactive |  |
| CCCOC(=O)CC | inactive |  |
| CC/C=C\CCOC(=O)C(C)C | inactive |  |
| C=CC(=O)OCC(CO)(COC(=O)C=C)COC(=O)C=C |  | 2.64 µM (active) |
| OCCCO | inactive |  |
| COc1ccc(C(C)=O)cc1 | inactive |  |
| CC(=O)OC/C=C(C)/C=C/C=C(C)/C=C/C1=C(C)CCCC1(C)C |  | 68.5 µM (active) |
| CCOC(=O)COC(=O)c1ccccc1C(=O)OCC | inactive |  |
| C=C(C)CCCC(C)CCO (centres undefined) |  | 50 µM (active) |
| CC1(C)CC(=O)CC(C)(C)N1 | inactive |  |
| CCCCCCCCSCc1cc(C)c(O)c(CSCCCCCCCC)c1 | inactive |  |
| C[C@H](CCC(=O)O)[C@H]1CC[C@H]2[C@@H]3CC[C@@H]4C[C@H](O)CC[C@]4(C)[C@H]3CC[C@]12C |  | 85.2 µM (active) |
| Cc1cc(O)c(C)c(C)c1O |  | 76.1 µM (active) |
| O=C1CCC(=O)N1 |  | 50 µM (active) |
| CCOC(=O)CCCCCCCCC(=O)OCC | inactive |  |
| C=C(C)C(=O)OCCC(F)(F)C(F)(F)C(F)(F)C(F)(F)C(F)(F)C(F)(F)C(F)(F)C(F)(F)F | inactive |  |
| CCC(CC)CO | inactive |  |
| CC(=O)c1cccnc1 | inactive |  |

| Structure (SMILES) | outcome | AC50 |
| --- | --- | --- |
| CC(=O)c1ccc(O)cc1 | inactive |  |
| CC(C)(O)C(=O)c1ccc(OCCO)cc1 | inactive |  |
| c1ccc2c(c1)-c1ccc3ccc4cccc5cc-2c1c3c45 | inactive |  |
| C=CCS(=O)(=O)O | inactive |  |
| O=S1(=O)CC=CC1 | inactive |  |
| Nc1ccn([C@H]2CC[C@@H](CO)O2)c(=O)n1 | inactive |  |
| CCCCCC#CC(=O)OC |  | 50 µM (active) |
| c1ccc(Sc2ccccc2)cc1 |  | 83.4 µM (active) |
| C=CC(C)(CCC=C(C)C)OC(=O)CC (centres undefined) |  | 50 µM (active) |
| CC(=O)CCC(=O)O | inactive |  |
| N[C@@H](CCC(=O)O)C(=O)O | inactive |  |
| CC(=O)OCC=C(C)CCC=C(C)CCC=C(C)C | inactive |  |
| CCCCCCOC(C)=O |  | 38.5 µM (active) |
| CC(=N[Si](C)(C)C)O[Si](C)(C)C | inactive |  |
| CC(=O)c1ccc(C)cc1 | inactive |  |
| ClCCOCCOCCCl | inactive |  |
| CCCCCCCC1CCCC1=O (centres undefined) | inactive |  |
| C=C1CC[C@H]2O[C@]2(C)CC[C@@H]2[C@@H]1CC2(C)C | inactive |  |

Test: STM_H9_NormalizedViability: Cytotoxicity Assessment at 120 hours in the Stemina devTOX quickPredict H9 human embryonic stem cell (hESC)-based Assay (AID 2283784)
Procedure, shortened: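 Undifferentiated H9 hESCs kept pluripotent were exposed to compound, with media and chemical replaced every 24h. CellTiter-Fluor protease-substrate fluorescence was background-corrected and normalized per plate to the 0.1% DMSO vehicle; signal loss indicates reduced viability.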

| Structure (SMILES) | outcome | AC50 |
| --- | --- | --- |
| CCOC(=O)C=Cc1ccccc1 | inactive |  |
| CC(=O)OC/C=C(C)/C=C/C=C(C)/C=C/C1=C(C)CCCC1(C)C |  | 87.5 µM (active) |
| CCCCCCOC(C)=O | inactive |  |
